Out of some 320,000 compounds screened, about 2,100 (0.66%) were called active. Not shown: some 53% with an inconclusive outcome. Calls come from the whole dose curve; as a rule, active = well fitted inhibition curve with a large enough effect in the signal ratio, with a control signal flat (not every such curve was filed as active); inconclusive = small, poorly fitted or top-dose-only effect, or effect the other way, or a change in a side signal; inactive = flat fitted curve, though single readings scatter; the % refers to the signal ratio. The sample as a whole holds a higher share of actives than the screen did.
Test: qHTS Assay for Lipid Storage Modulators in Drosophila S3 Cells;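 for cell number change: cells counted by Cell Tracker Red CMTPX staining in the red channel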; for lipid storage change, negative = inhibition: % is set by controls: 0 for no effect and ±100 for the full control effect
Conditions: BODIPY lipid droplet fluorescence, 18-24 h, cells fed with added oleic acid; cell number change: measured here: cell count max response; series mostly up to 46.1 µM; lipid storage change, negative = inhibition: at the top concentration
How it was run: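 Laser-scanning cytometry quantifies lipid droplet accumulation (500–530 nm total intensity; droplet/cell object ratio) in oleic acid-fed (400 uM added) Drosophila S3 cells treated with a concentration series. 20 uM Triacsin C defined 100% inhibition.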
Potency is the fitted concentration of half-maximal effect.

SMILES | outcome | cell number change [%] | lipid storage change, negative = inhibition | Potency
CC(C)c1nnc(NC(=O)C2CCN(C(=O)Nc3ccc(Cl)cc3)CC2)s1 |  | 5.41 | 3.85% (inactive) | 
Cc1ccc(C(=O)N2C3=C(CCCC3)C(=O)NC23CCCCC3)cc1 | inactive | 3.44 |  | 
NC(=O)C1CCN(C(=O)CSc2nc3ccccc3o2)CC1 |  |  | -27.1% (inactive) | 
O=C(c1ccncc1)N1CCN(C(=O)c2cccc3ccccc23)CC1 |  | 6.28 | 13.3% (inactive) | 
COc1ccc(F)cc1S(=O)(=O)Nc1cccc(C(=O)O)c1 | inactive |  |  | 
CCOC(=O)C(=CNc1ccc(C(F)(F)F)cc1)C(=O)OCC |  | 11.9 | 9.49% (inactive) | 
Cc1ccc(C(=O)NCc2ccco2)cc1S(=O)(=O)N1CCCC1 |  | 15 | -9.67% (inactive) | 
O=C1c2ccccc2-c2c1cccc2C(=O)N(CCO)CCO |  | -9.84 |  | 25.9 µM (active)
CCn1c(=O)c(=O)[nH]c2c(=O)oc3ccc(S(=O)(=O)Nc4ccc(OC)cc4)cc3c21 |  | 1.26 |  | 4.61 µM (active)
NC(=O)CC(NC(=O)Cc1ccc(Br)cc1)c1ccc(NCCc2ccc(Cl)cc2)c([N+](=O)[O-])c1 (stereo unspecified) |  | -9.69 | 0.303% (inactive) | 
Cc1c(C(=O)O)oc2ccc(S(=O)(=O)N3CC(C)CC(C)C3)cc12 (stereo unspecified) |  | 24.2 | 8.14% (inactive) | 
N/C(=N\OC(=O)/C=C/c1ccccc1)c1ccccn1 |  |  | 2.94% (inactive) | 
Nc1nc2ccc(C(=O)Nc3ccccc3)cc2s1 |  | -10.8 | 11.7% (inactive) | 
CCOc1ccc(OCC)c(S(=O)(=O)NCc2ccccn2)c1 | inactive | -15.9 |  | 
Cc1cccc(C)c1OCc1nnc(SCC(=O)Nc2ccccc2F)o1 |  | -7.4 | 29.6% (inactive) | 
O=C(CSc1ccc(Cl)cc1)NCc1ccncc1 |  | 8.1 | 2.06% (inactive) | 
Cc1nc2ncnn2c(C)c1CCC(=O)NC(C)CCc1ccco1 (stereo unspecified) |  | -25.3 | -27.5% (inactive) | 
OCCNCc1cc(Br)ccc1OCc1ccc(F)cc1 | inactive | -0.637 |  | 
COCCN1C(=O)N[C@@H](c2ccco2)C(C(C)=O)=C1C |  | 3.8 | -6.07% (inactive) | 
COc1ccc2nc(NC(=O)c3ccco3)sc2c1 |  | 9.21 | -16.9% (inactive) | 
Cc1cc(=O)oc2cc(OCc3ccc(C(=O)OCC(=O)N(C)C4CCS(=O)(=O)C4)cc3)ccc12 (stereo unspecified) |  | -7.42 | -1.78% (inactive) | 
COc1ccc(C(C)=O)cc1COC(=O)c1cc2ccccc2cc1O |  | -9.52 |  | 20.6 µM (active)
COc1ccc(C2=CC(=O)C[C@H](c3ccc(F)cc3)C2)cc1OC |  | -2.7 | -2.63% (inactive) | 
CCN(C(=O)CSc1nnc(-c2ccccc2)n1C)C1CCS(=O)(=O)C1 (stereo unspecified) |  |  | 10.8% (inactive) | 
O=C1C2C3c4ccccc4C(c4ccccc43)C2C(=O)N1/N=C/c1cccc(O)c1 (stereo unspecified) |  | 9.29 | 3.58% (inactive) | 

SMILES | outcome | cell number change [%] | lipid storage change, negative = inhibition | Potency
Cc1ccc(S(=O)(=O)NC(CC(=O)O)c2ccc(F)cc2)cc1 (stereo unspecified) |  | 2.4 | -0.309% (inactive) | 
Cn1c2ccccc2c(=O)c2ccc(C#Cc3ccc(N)cc3)cc21 |  | 2.27 | -0.819% (inactive) | 
OCCCNc1cc(-c2ccnc(Nc3cccc(Cl)c3)n2)ccn1 |  | -20.1 |  | 6.51 µM (active)
CC(=O)NS(=O)(=O)c1ccc(NC(=O)c2cc3c(=O)n4ccccc4nc3s2)cc1 |  | 21.8 | 5.64% (inactive) | 
COc1ccc(-c2nc(CS(=O)(=O)CC(=O)NCc3ccccc3Br)c(C)o2)cc1 | inactive | 11.5 |  | 
COc1ccc(CC(=O)Nc2nc(-c3ccc(F)c(F)c3)cs2)cc1OC |  | 21 |  | 6.51 µM (active)
COc1cc2c(cc1OC)C(c1ccc(C)cc1)NC(=O)C2 (stereo unspecified) | inactive |  |  | 
CCN1CCN(c2nc3sc4c(c3c(=O)n2-c2ccc(OC)cc2)CCCCC4)CC1 |  | -9.24 | -2.33% (inactive) | 
COc1ccc(OC)c(S(=O)(=O)N2CCCC(C(=O)N3CCCCCC3)C2)c1 (stereo unspecified) |  | -13.8 |  | 3.26 µM (active)
CCCCNCC1C(Oc2ccc(Cl)cc2)C(=O)N1c1ccccc1C (stereo unspecified) |  |  | -32% (inactive) | 
COc1ccc(NC(=O)Nc2nnc(Cc3ccc(F)cc3)s2)cc1 |  | -7.21 | 2.57% (inactive) | 
COc1ccc(NC(=S)NC(=O)C2CCC2)cc1 |  | -5.57 | 15.8% (inactive) | 
C[C@H](NC(=O)c1nc[nH]c1C(=O)N[C@@H](Cc1ccccc1)C(=O)OC(C)(C)C)C(=O)OC(C)(C)C |  | 1.8 | 16% (inactive) | 
O=C(Nc1ccc(CN2CCOCC2)cc1)c1ccc(-c2cccc([N+](=O)[O-])c2)o1 |  | -29.5 |  | 8.2 µM (active)
O=C(O)CCN=C1CCCc2ccccc2N1 |  | -7.32 | 1.94% (inactive) | 
O=C(O)CSc1nc2sc3c(c2c(=O)n1-c1ccccc1)CCC3 |  | 10.3 | 2.01% (inactive) | 
COc1ccc(NS(=O)(=O)c2cccc(C(=O)NCC3(N4CCOCC4)CCCCC3)c2)cc1 |  | 1.17 | -19.7% (inactive) | 
Cc1cc(C)c(O)c(-c2cc(C(=O)Nc3cccnc3)[nH]n2)c1 |  | -5.15 | -22.1% (inactive) | 
COc1cccc(NC(=O)c2ccc3nc(C)sc3c2)c1 | inactive | 0.275 |  | 
CCOc1cc(C2C(C#N)=C(N)OC(C)=C2C(C)=O)cc(Br)c1O (stereo unspecified) |  |  |  | 8.2 µM (active)
Cc1noc(C)c1COc1ccc(C(=O)NCC2CCCO2)cc1 (stereo unspecified) |  | -13.5 | -9.48% (inactive) | 
Cc1ccc2nc(-c3cccc(S(=O)(=O)N4CC(C)OC(C)C4)c3)cn2c1 (stereo unspecified) |  | -15.5 |  | 16.4 µM (active)
CC(=O)NCCC(=O)Nc1ncc(S(=O)(=O)c2ccc([N+](=O)[O-])cc2)s1 |  | 18.8 | 17.1% (inactive) | 
CSc1ccc(C(=O)C2CCCN(C(=O)c3cc4cc(F)ccc4[nH]3)C2)cc1 (stereo unspecified) |  | 18.3 | 10.5% (inactive) | 

From PubChem BioAssay AID2685 (National Center for Advancing Translational Sciences (NCATS), 2010)
